According to PubChem BioAssay AID504847 (National Center for Advancing Translational Sciences (NCATS), 2011):
Several values for one entry are separate records, joined by “and”; a condition that tells them apart may be missing. Equal entries are not always repeated. Among all 400,000 compounds or so, about 3,700 (0.93%) were called active. Inconclusive results (about 3%) are left out. The sample holds actives, similar compounds and a random draw of the others, so the mix is not that of the screen. Unmarked numbers belong to inactive results. Calls follow the shape of the dose curve; as a rule, active = well fitted inhibition curve with a large enough effect; inconclusive = small, poorly fitted or top-dose-only effect, or another doubt; inactive = no such curve, though single readings can be large or run the other way.

Target: Vitamin D3 receptor (Homo sapiens) (UniProt P11473)
Sequence (P11473 whole entry, looked up): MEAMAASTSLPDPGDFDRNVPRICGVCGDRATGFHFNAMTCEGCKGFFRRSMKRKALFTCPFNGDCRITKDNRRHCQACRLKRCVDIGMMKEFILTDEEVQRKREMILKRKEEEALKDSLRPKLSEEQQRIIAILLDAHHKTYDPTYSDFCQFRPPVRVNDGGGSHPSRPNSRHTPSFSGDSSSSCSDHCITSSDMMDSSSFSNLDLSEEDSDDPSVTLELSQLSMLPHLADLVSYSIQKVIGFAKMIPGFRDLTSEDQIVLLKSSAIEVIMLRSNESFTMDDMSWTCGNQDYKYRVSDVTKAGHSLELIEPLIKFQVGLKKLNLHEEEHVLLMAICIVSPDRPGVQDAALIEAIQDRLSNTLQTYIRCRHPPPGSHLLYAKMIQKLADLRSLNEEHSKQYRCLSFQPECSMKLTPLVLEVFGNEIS
Test: Inhibitors of the vitamin D receptor (VDR): qHTS
Conditions: VDR-SRC2-3 peptide fluorescence polarization, 2 h; max response, negative = inhibition: active compounds read low
Procedure, shortened: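 VDR–SRC2-3 interaction, FP format. Cmpds 23 nl via pintool, brief spin, 2 h ambient incubation.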
% is scaled to controls: 0 for no effect and ±100 for the full control effect; potency is read from the fitted curve at half-maximal effect.

Compound	max response, negative = inhibition	Potency
COc1cc(C(=O)N2CCN(C(=O)COc3cccc(C)c3)CC2)cc(OC)c1OC	-6.68%	
C=CCOc1ccc(/C=C2/C(=O)ON=C2C)cc1OCC		79.4 µM (active)
CCOC(=O)c1c(NC(=O)CSc2nccc(=O)[nH]2)sc(C)c1C	-12.3%	
c1ccc2c(C[n+]3csc4ccccc43)cccc2c1		44.7 µM (active)
COc1ccc(Cl)cc1NC(=O)CSc1nc(-c2cccs2)cc(C(F)(F)F)n1	-17%	
COc1cc(C2CC(=O)N3CN(Cc4ccccc4)CSC3=C2C#N)ccc1OCc1ccccc1 (configuration not stated)		22.4 µM (active)
O=C(CSc1nc2ccccc2o1)N/N=C/c1ccccc1C(=O)O	-26.3%	
CCCN(CCC)CCCNC(=O)Cn1ncc2c3ccccc3n(Cc3ccccc3)c2c1=O	11.1%	
CC(CNC(=O)Cn1cnc2c(OCc3ccccc3)ncnc21)c1ccccc1 (configuration not stated)	-7.14%	
CCOc1ccc(NC(=O)c2c(NCc3cccc(OC)c3OC)sc3c2CCC3)cc1	-0.323%	
COc1ccc(N(CC(=O)Nc2cc(OC)ccc2OC)S(=O)(=O)c2c(C)noc2C)cc1	5.52%	
Cc1ccc(-n2c(N)c(C(=O)N3CCOCC3)sc2=S)c(C)c1		79.4 µM (active)
CC(=O)c1cc(-c2ccccc2)[nH]c1N1CCCC1	0%	
OCC(CO)NC1C[C@](O)(CO)[C@@H](O)[C@H](O)[C@H]1O (some centres not stated)	1.5%	
CC(=O)c1c(C)oc2ccc(NS(=O)(=O)c3ccc(C(=O)O)cc3)cc12	11.8%	
O=C(Nc1cccc(Cl)c1)c1csnn1	-5.14%	
COC(=O)/C=C\C(=O)Nc1cccc([N+](=O)[O-])c1		22.4 µM (active)
COc1ccc2oc(-c3ccc(C)c(NC(=O)c4sc5ccccc5c4Cl)c3)nc2c1	-13.7%	
Cc1nnc(NC(=O)C(c2ccccc2)c2ccccc2)s1	13.7%	
COC(=O)c1ccc(Cn2c(SCC(=O)N(C)c3ccccc3)nc3ccccc32)cc1	14.3%	
CC(C)c1ccc2oc(-c3cc(NC(=O)c4cccs4)ccc3Cl)nc2c1	15%	
OC[C@@H]1O[C@H](n2cnc3c(SCc4ccccc4)ncnc32)[C@H](O)[C@H]1O	-14.3%	

Compound	max response, negative = inhibition	Potency
CCOc1cc(-c2nnc(SCC(=O)NC3CCCCC3)nc2-c2ccc(OC)c(OCC)c2)ccc1OC	15.8%	
O=c1ccc2c(-c3ccccc3S(=O)(=O)O)c3ccc(O)c(O)c3oc-2c1O		35.5 µM (active)
CCNc1ncc2ncc(=O)n(CCc3ccccc3)c2n1	-21%	
CCCCC(=O)NCc1ccc(F)cc1		3.16 µM (active)
COc1ccc(CNC(=O)COCc2cc(-c3cccs3)on2)cc1OC	16.9%	
O=c1c(=O)n(Cc2c(F)cccc2Cl)ccn1Cc1ccccc1	-1.19%	
COc1ccc(CC(=O)Nc2ccc(-c3nc4ccccc4s3)c(C)c2)cc1	-0.795%	
C=C(C(C)=O)C(O)c1ccc([N+](=O)[O-])cc1 (configuration not stated)		50.1 µM (active)
CCC(=O)N1CCc2cc(S(=O)(=O)NC(C(=O)NCCc3ccc(C)cc3)C(C)C)ccc21 (configuration not stated)	-2.72%	
Cc1csc(NC(=O)c2ccc(-c3ccc(Cl)cc3Cl)o2)n1	-1.72%	
COc1ccc(Cn2c(=O)[nH]c3cc(C(=O)N4CCN(C(=O)c5ccco5)CC4)ccc3c2=O)cc1	-6.06%	
CCCCc1ccc(NC(=O)CN2C(=O)NC(Cc3ccccc3)C2=O)cc1 (configuration not stated)	3.7%	
c1ccc2c(CNn3cnnc3)cccc2c1	-17.7%	
CC(Nc1ccc(-c2nc(-c3ccco3)no2)cc1[N+](=O)[O-])c1ccccc1 (configuration not stated)	0.644%	
Cc1cc(C)cc(C(=O)NC2C(=O)N3C(C(=O)O)=C(CSc4nnc(C)s4)CSC23)c1 (configuration not stated)		79.4 µM (active)
c1ccc(-c2cc3c(NCC4COc5ccccc5O4)ncnc3s2)cc1 (configuration not stated)	3.5%	
CC1(C)O[C@@H]2C[C@@H]3[C@H]4C[C@@H](F)C5=CC(=O)C=C[C@]5(C)[C@@]4(F)[C@@H](O)C[C@]3(C)[C@]2(C(=O)CO)O1	1.68%	
CCc1nnc(SCC(=O)Nc2cc(OC)ccc2OC)nc1CC	8.11%	
O=C(c1ccc2c(c1)C(=O)N(c1ccc(Cl)cc1)C2=O)N1CCN(c2ccccn2)CC1	-2.28%	
CC1CCN(C(=S)c2cccc(O)c2)CC1	-26.6%	
Cc1cc(C(=O)Nc2cccc(C(F)(F)F)c2)c2c(C)nn(-c3cccc(F)c3)c2n1	-0.555%	
Cc1cc(Cl)ccc1OCC(=O)N(Cc1ccc(N(C)C)cc1)C1CCS(=O)(=O)C1 (configuration not stated)	9.26%	

Compound	max response, negative = inhibition	Potency
CCc1ccccc1NC(=O)c1sc2nc3c(cc2c1N)CN(Cc1ccccc1)CC3	-9.37%	
O=S(=O)(Nc1cccc2cccnc12)c1cccc2cccnc12	-4.84%	
Nc1ccc2[nH]c(=S)sc2c1		28.2 µM (active)
CCN(CC)C(=O)CSc1nc2cc3c(cc2c(=O)n1CCCC(=O)NCc1ccc2c(c1)OCO2)OCO3	4.85%	
CCC(C)NC(=O)Cn1c(=O)n(-c2ccc(Cl)cc2)c(=O)c2c3c(sc21)CCCC3 (configuration not stated)	7.47%	
COc1ccc(CCNC(=O)CCCn2c(=O)c3ccccc3n(Cc3ccc(C)cc3)c2=O)cc1OC	-9.82%	
NC(=O)C1(C(N)=O)OC1c1ccc(Cl)cc1Cl (configuration not stated)		14.1 µM (active)
COc1ccccc1N1CCN(c2ncnc3sc(C)c(-c4ccccc4)c23)CC1	9.44%	
CN(C)c1nc(=Nc2cccc(Cl)c2)ss1		25.1 µM (active)
CCOC(=O)c1ccc(NC(=O)c2nc(SCc3ccc(F)cc3)ncc2Cl)cc1	-10.3%	
Cc1cccc(Oc2c([N+](=O)[O-])c(=O)n(C)c3ccccc23)c1		39.8 µM (active)
CCCCCCCCCCCCCCCCO	0.1% and 6.37%	
CCN(CC)c1nn2c(=O)c(C(=O)NCCc3ccccc3)cnc2s1	2.65%	
COc1cccc(-c2cc(C(=O)Nc3ccc(C)cc3)[nH]n2)c1	-3.16%	
O=C(C1CCC(Cn2c(=O)c3sccc3n(Cc3ccccc3F)c2=O)CC1)N1CCCCC1 (configuration not stated)	8.9%	
CCn1c(SCC(=O)Nc2sc(C)c(C)c2C#N)nnc1C1CC1	1.75%	
CC1=C/C(=N\OS(=O)(=O)c2ccccc2)C=CC1=O		31.6 µM (active)
CN(C)C(=S)N=c1ssc(=S)n1Cc1ccco1		44.7 µM (active)
Cc1cc(C)c(NC(=O)CN2C(=O)c3cccnc3Oc3ccc(Cl)cc32)c(C)c1	7.84%	
N#Cc1c(C(F)(F)F)cc(-c2ccc(Cl)cc2)nc1SCC(=O)O	-2.18%	
Cc1c(-c2nc(-c3ccc4c(c3)OCO4)no2)nnn1-c1ccc(Br)cc1F	14.1%	
COc1ccc(CC(=O)NCCc2sc3nc(-c4ccc(OC)cc4)nn3c2C)cc1	5.32%	

Compound	max response, negative = inhibition	Potency
C=C(C(C)=O)C(O)c1cccs1 (configuration not stated)	-7.76%	
Cc1ccccc1CSc1nc2c([nH]c3ccccc32)c(=O)n1C	2.18%	
CCOc1cc(C(=S)N2CCOCC2)ccc1OS(=O)(=O)c1ccc(Br)cc1	-11.5%	
CCOc1ccc(C(=O)CCC(=O)Nc2ccncc2)cc1	-4.74%	
CCc1ccccc1NC(=O)CSc1nc(C)c(C(=O)Nc2ccccc2)c(-c2ccc(Cl)cc2)c1C#N	5.32%	
COc1ccc(C2(C#N)CCC(C(=O)O)CC2)cc1OC1CCCC1 (configuration not stated)	5.35%	
COc1ccc(-c2cc(C(=O)NC(C(=O)O)C(C)C)c(C)o2)cc1OC (configuration not stated)	-0.859%	
O=C(C1CC(=O)N(C2CCCCC2)C1)N1CCN(c2ccccc2)CC1 (configuration not stated)	-11.8%	
COC1=CC(=O)OC(c2ccc(OC)cc2)C1 (configuration not stated)	6.19%	
Cc1ccc(OCC(=O)Nc2ccc(Cl)c(-c3nc4ccccc4[nH]3)c2)cc1C	2.81%	
Cc1ccc(S(=O)(=O)N2CCOCC2)cc1C(=O)Nc1ccccc1N1CCCC1	-16.8%	
COc1cc(/C=C2/C(=O)NN(c3cccc(Cl)c3)C2=O)cc(Br)c1O		22.4 µM (active)
CCOCCCNC(=O)c1cn(CC)c2ccc(S(=O)(=O)N3CCc4ccccc4C3)cc2c1=O	-6.66%	
CCOc1ccc(-n2c(N)c(C(=O)NCC3CCCO3)sc2=S)cc1 (configuration not stated)		79.4 µM (active)
CC(=O)Nc1ccc(S(=O)(=O)Nc2ccc(N3CCCCC3)cc2)cc1	6.02%	
Cc1cc(C)c(NC(=O)c2cc3sc(Cl)cc3n2C)c(C)c1	-11%	
CN(c1ccccc1)S(=O)(=O)c1cc(C(=O)Nc2nc3ccccc3[nH]2)ccc1Cl	22.7%	
Cc1ccc(C2c3[nH]c4ccccc4c3CCN2C(=O)c2cccc(C)c2)cc1 (configuration not stated)	4%	
COc1ccc(-c2nc(CN3CCC(C(=O)NCc4ccccc4)CC3)c(C)o2)cc1OC	-18.6%	
O=C(CN1CCOCC1)N/N=C/c1ccc(-c2ccc(Br)cc2)o1	13.8%	
O=C(/C=C/c1cn(CC(O)CN2CCc3ccccc32)c2ccccc12)c1ccc(Br)cc1 (configuration not stated)	25.1%	
